Source: PubChem
HTT-AS act: activators of huntingtin-antisense promoter activity | HEK293 HTT-AS promoter firefly luciferase reporter, 24 h; response scale: percent change from vehicle, -100% = no light | Potency, µM (top dose mostly 57.5 µM), inactives show at the top dose activity change, positive = activation, actives largely listed as activators | 48,000 tested, 0.24% active; further: potency means the concentration at half of the fitted maximal effect; nearly all actives have a fitted effect of over 55% in size
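HEK293 luciferase promoter-reporter cells (2,500/well) plated 24 h, then compounds added at up to 57.5 uM final for 24 h at 37 °C. Firefly luminescence by Dual-Glo, normalized to vehicle (0%) and zero RLU (-100%).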
PTAP-TSG101 blk: inhibitors of HIV-1 PTAP binding to human TSG101, validation; Q99816; Fluorescence polarization, FITC-PTAP peptide/Tsg101, 20 min; Potency, µM (highest dose often 115 µM), most hits filed as inhibitors; 44,000 tested, under 10 active; AID 1347069; further: potency means the concentration at half of the fitted maximal effect; 0% is about no effect
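FITC-labeled PTAP peptide (50 nM final) binding to Tsg101 binding domain (10 uM final) read by fluorescence polarization after 20 min at r.t. in HEPES pH 7.5 buffer. Actives by CRC class, <25 µM.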
GALK inh: inhibits human galactokinase | Potency, µM (highest dose often 57.5 µM), for inactives: at the top dose activity, negative = inhibition, actives largely listed as inhibitors | AID 1347072 | P51570 | 44,000 tested, under 10 active | recombinant GALK, Kinase-Glo ATP luminescence, 1 h;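 further: plate controls were full GALK reaction for no effect and reaction lacking GALK for full effect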
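Human GALK (5 nM) was incubated with 35 uM ATP and 100 uM galactose in 20 mM HEPES pH 8.0 with MgCl2, NaCl, DTT and BSA for 1 h at room temperature. Remaining ATP was measured by Kinase-Glo Plus luminescence.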
NTMT1 inhibitor: inhibitors of human N-terminal methyltransferase NTMT1; 59,000 tested, 2.5% active; NTMT1 MTase-Glo SAH luminescence, purified enzyme; Potency, µM (titrated, usually from 114 µM), for the others: at the top dose activity change, negative = inhibition, actives largely listed as inhibitors; Q9BV86;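 further: potency means the concentration at half of the fitted maximal effect; plate controls were DMSO vehicle for no effect and no enzyme for full effect; nearly all actives have a fitted effect of over 65% in size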
Target sequence (Q9BV86 whole entry, looked up): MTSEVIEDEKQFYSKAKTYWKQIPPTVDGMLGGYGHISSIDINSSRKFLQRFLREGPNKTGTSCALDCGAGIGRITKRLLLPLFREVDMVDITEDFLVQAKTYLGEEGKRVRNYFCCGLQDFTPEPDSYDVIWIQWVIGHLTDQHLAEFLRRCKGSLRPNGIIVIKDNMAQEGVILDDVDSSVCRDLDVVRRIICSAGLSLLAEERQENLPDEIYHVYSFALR
HTT prom inh: inhibits huntingtin promoter activity. Potency, µM (highest dose often 57.5 µM), for inactives: top-dose activity change, negative = inhibition, hits mostly inhibitors. 48,000 tested, 0.93% active. HEK293 HTT promoter firefly luciferase reporter, 24 h; further: potency means the concentration at half of the fitted maximal effect; nearly all actives have a fitted effect of over 50% in size
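HEK293 cells carrying firefly luciferase reporters were seeded at 2,500 per well in Opti-MEM and cultured for 24 h. They were then treated with compounds at up to 57.5 uM final for 24 h at 37 degrees C before Dual-Glo luminescence readout.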
B2AR arrestin ag: ADRB2 beta-arrestin recruitment. HTLA Tango cells, beta-arrestin recruitment, luciferase luminescence, 18 h. Potency, µM (series often up to 46.1 µM), usual class: activators. 44,000 tested, under 10 active. P07550. AID 1347077;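 further: potency means the concentration at half of the fitted maximal effect; 0% = DMSO and full agonism = EC100 isoproterenol or metaproterenol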
Target sequence (P07550 whole entry, looked up): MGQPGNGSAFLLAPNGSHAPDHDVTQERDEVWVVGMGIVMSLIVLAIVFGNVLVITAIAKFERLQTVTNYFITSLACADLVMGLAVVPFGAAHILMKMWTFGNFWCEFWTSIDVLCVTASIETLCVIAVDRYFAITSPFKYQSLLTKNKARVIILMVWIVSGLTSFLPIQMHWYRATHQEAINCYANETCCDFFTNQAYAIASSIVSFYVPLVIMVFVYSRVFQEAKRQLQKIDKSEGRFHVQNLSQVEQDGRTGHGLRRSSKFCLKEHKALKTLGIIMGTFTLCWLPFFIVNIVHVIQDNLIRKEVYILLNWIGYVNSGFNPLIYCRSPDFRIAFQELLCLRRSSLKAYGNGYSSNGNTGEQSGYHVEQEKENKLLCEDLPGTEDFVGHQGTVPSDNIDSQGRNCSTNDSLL
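Luminescence read-out: arrestin recruitment to recombinant beta2-AR releases tTA, inducing luciferase. Cells exposed 18 hr at 37 degrees C to up to 46 microM compound; %Activity from corrected signal, concentration-response curves classified by r2, magnitude and efficacy.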
* = called active by the depositor; i = inactive; ? = inconclusive; / = no result given; ! = a repeat was not active; [ ] = remark or other dose. This is one part of a sample in which hits are shown more often than they occur. The call rests on the fitted dose curve; in most records, active means well fitted curve in the direction sought with a large enough effect; inconclusive means small, poorly fitted or top-dose-only effect, or another doubt; inactive means no such curve, though single readings can be large; an effect the other way counts as inactive or inconclusive.

SMILES	HTT-AS act	PTAP-TSG101 blk	GALK inh	NTMT1 inhibitor	HTT prom inh	B2AR arrestin ag
CNC12CC3C[C@@](C)(C1)C[C@](C)(C3)C2	/	/	/	-6.3%[57.5 µM]	/	/
Oc1ccc(CNc2ccc3ccccc3n2)c2cccnc12	/	/	/	12.4%[57.5 µM]	/	/
COc1ccc(-c2coc3c2c(C)cc2oc(=O)c(CC(=O)O)c(C)c23)cc1	-16.2%	i	-2.1%	-16.0%	15.6%	i
CCCCOc1ccc(C(=O)NCCc2csc(-c3ccc(OC)cc3)n2)cc1	-39.8%	i	-0.6%	4.4%	22.4µM*	i
COc1ccc(N2CCN(C(=O)c3ccc4nc(N5CCC(C)CC5)sc4c3)CC2)cc1	-72.0%	i	-9.4%	1.5%	2.24µM*	i
Cc1cc(NCc2ccc(Cl)cc2)n2cnnc2n1	-70.1%	i	6.9%	10.7%	25.1µM*	i
CC1CCN(S(=O)(=O)c2ccc3c(c2)N(CC(=O)N2CCN(c4ccccc4)CC2)C(=O)CO3)CC1	-31.5%	i	-1.7%	89.1µM*	-24.0%	i
Cc1cc(N2CCN(c3cccc(C)c3C)CC2)n2cnnc2n1	-17.1%	i	0.3%	89.1µM*	-6.8%	i
Clc1cccc(N2CCN(c3ncnc4c3nc3n4CCCC3)CC2)c1	?	i	7.8%	50.1µM*	-28.0%	i
C(=Nc1cccnc1)c1cccs1	/	/	/	-0.1%[57.5 µM]	/	/
Nc1c(-c2ccncc2)cc[nH]c1=O	/	/	/	79.4µM*	/	/
O=C(Nc1cccc(Cl)c1)C1CCCN(c2nn3cc(-c4ccc(F)cc4)nc3s2)C1 (stereo not given)	-64.0%	i	-0.1%	19.9%	3.98µM*	i
CC(C)c1ccccc1-c1ncc(F)c(NCC2CCN(c3cnccn3)C2)n1 (stereo not given)	/	/	/	5.2%	/	/
COc1ccc(C(=O)Nc2ccc(S(=O)(=O)N(Cc3ccccc3)c3ccccc3)cc2)cc1	-38.1%	i	0.5%	15.3%	5.01µM*	i
N#Cc1ccc(-c2ccc(CNc3ccc(N4CCC(C#N)CC4)cc3)o2)cc1	/	/	/	-8.3%[57.5 µM]	/	/
O=c1c(-c2ccc(O)cc2)coc2cc(O)cc(O)c12	?	/	/	70.8µM*!	14.4%	/
Clc1ccccc1-c1ccc2ncnc(NCc3cccs3)c2c1	/	/	/	4.6%	/	/
CCOC(=O)c1ccc(Nc2nc3nonc3nc2Nc2cccc(C)c2C)cc1	-87.4%	i	-2.4%	9.2%	2.24µM*	i
O=C(Nc1ccc(F)c(F)c1)c1cc(S(=O)(=O)NC2CCCCCC2)ccc1F	-38.2%	i	-6.3%	1.1%	25.1µM*	i
OCCN1CCN(c2ncnc3c2cnn3-c2cccc(Cl)c2)CC1	?	i	-0.3%	?	19.6%	i
OCCN1CCN(CCCN2c3ccccc3Sc3ccc(C(F)(F)F)cc32)CC1	-28.7%	/	/	31.6µM*!	-14.7%	/
CCN(CC)C(=O)COC(=O)c1ccc(S(C)(=O)=O)c([N+](=O)[O-])c1	/	/	/	13.9%	/	/
Oc1cccc(Nc2cc(-c3ccccc3)ncn2)c1	?	i	0.0%	39.8µM*	49.3%	i
COc1cccc(C2=CC(c3ccccc3F)n3ncc(C(=O)Nc4ccc(F)cc4)c3N2)c1 (stereo not given)	-31.4%	i	2.7%	22.4µM*	?	i
O=C(CN1C(=O)C2(SCC(=O)N2c2ccccc2)c2ccccc21)NCc1ccccc1 (stereo not given)	-8.4%	i	-0.7%	89.1µM*	-22.4%	i
SMILES	HTT-AS act	PTAP-TSG101 blk	GALK inh	NTMT1 inhibitor	HTT prom inh	B2AR arrestin ag
Cc1oc(-c2ccc(Cl)cc2)nc1CN1CCC(C(=O)NCCCN2CCN(c3cccc(Cl)c3)CC2)CC1	-29.9%	i	8.1%	79.4µM*	-21.1%	i
COc1ccc(-c2nc(CSCC(=O)N3CCN(c4ccccc4)CC3)c(C)o2)cc1	-56.6%	i	-1.4%	2.5%	?	i
Cc1ccc(C(=O)Nc2ccc(S(=O)(=O)N(Cc3ccccc3)c3ccccc3)cc2)cc1	-35.2%	i	-0.3%	13.1%	?	i
CC(C)c1ccc(NC(=O)c2cc(S(=O)(=O)NC3CCCCC3)ccc2F)cc1	-21.5%	i	-0.2%	-2.3%	?	i
O=C(COc1ccccc1F)NC1CC(=O)N(c2ccc3c(c2)OCCO3)C1 (stereo not given)	-1.7%	i	-1.4%	89.1µM*	2.3%	i
O=C(c1cc2ccc3cccnc3c2[nH]1)N1CCN(c2cccc(Cl)c2)CC1	-27.3%	i	2.9%	-3.4%	?	i
CCOc1ccc(NCc2cccn2-c2nnc(N3CCC(C(=O)NCc4ccccc4Cl)CC3)s2)cc1	-56.6%	i	5.1%	-2.6%	22.4µM*	i
Cc1cccc(-n2nnc(-c3nc(-c4cccs4)no3)c2N)c1C	0.355µM*	i	-3.7%	4.7%	103.5%	i
CCCCN1C(=O)c2ccccc2NC1c1ccc(OC)c(COc2c(C)cc(NC(C)=O)cc2C)c1 (stereo not given)	/	/	/	-5.4%	/	/
C=CC(=O)Nc1cc2c(Nc3ccc(F)c(Cl)c3)ncnc2cc1C#CC(C)(C)N1CCN(C)CC1	-16.1%	/	/	?	-3.1%	/
O=C(Cc1ccccc1)Nc1ccc(S(=O)(=O)Nc2nccs2)cc1	/	/	/	3.7%[57.5 µM]	/	/
Cc1ccc(CCNC(=O)c2cc3c(s2)-c2c(C)cccc2OC3)cc1	-12.0%	i	3.2%	89.1µM*	-20.3%	i
C=CC(=O)Nc1cc(Nc2nccc(-c3cn(C)c4ccccc34)n2)c(OC)cc1N(C)CCN(C)C	/	/	/	25.1µM*	/	/
CCOc1ccc(CCNC(=O)c2cc3ccccc3n2Cc2cc(C)cc(C)n2)cc1OCC	/	/	/	11.0%	/	/
Cc1cccc(-c2nc3c(cnn3-c3ccccc3)c(=O)n2-c2ccc(Br)cc2)c1	9.3%	i	-1.4%	89.1µM*	-6.5%	i
COc1ccc(-c2nc(CSCC(=O)N3CCN(c4ccc(F)cc4)CC3)c(C)o2)cc1	-51.0%	i	-0.5%	10.1%	12.6µM*	i
Cc1ccc(Cn2c(=O)n(CCCCC(=O)NCc3ccccc3Cl)c(=O)c3ccccc32)cc1	-48.5%	i	1.5%	12.0%	?	i
